Measurements as given in the supplement of paper PMC6609913.
Counter-ions that a name gives are not always drawn. ± gives the standard deviation of the averaged measurements. Whole data set: some 1,300 compounds, median “normalised cell viability” near 1, cut for the lowest 2% near 0.14. The list comes from a sample in which the lowest values are over-represented; it also holds similar structures and randomly drawn compounds.

Tested on: V-C8 (BRCA2-deficient hamster cells)
Experiment: normalised cell viability (fraction of plate median); higher = more viable cells (less toxic)
Conditions: 5 µM
Procedure, shortened: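 In two screens, library drugs at 5 μM were given for 3 days (screen 1) or 6 days (screen 2) to hamster V-C8 cells without BRCA2 and V-C8 cells with BRCA2 restored, seeded 24 h earlier in 96-well plates. A resazurin assay gave the cell viability readout, expressed as modified robust per cent of sample against the plate median, with triplicate wells averaged.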

CCN(CC)CCOC(=O)C(Cc1cccc2ccccc12)CC1CCCO1 (centres undefined) [Nafronyl oxalate]
normalised cell viability (treatment time: 3 days): 0.1613 ± 0.00033
normalised cell viability (treatment time: 6 days): 0.14 ± 0.0088

CC(=C(CCO)SSCC1CCCO1)N(C=O)Cc1cnc(C)nc1N (stereo in doubt) [Fursultiamine Hydrochloride]
normalised cell viability (treatment time: 3 days): 1.03 ± 0.025
normalised cell viability (treatment time: 6 days): 1.03 ± 0.0084

CCN(CC)CCCC(C)Nc1ccnc2cc(Cl)ccc12 (centres undefined) [Chloroquine diphosphate]
normalised cell viability (treatment time: 3 days): 0.756 ± 0.026
normalised cell viability (treatment time: 6 days): 0.76 ± 0.0079

CC[C@]12CCCN3CCc4c(n(c5ccccc45)C(=O)C1)[C@@H]32 [Eburnamonine (-)]
normalised cell viability (treatment time: 3 days): 0.362 ± 0.016
normalised cell viability (treatment time: 6 days): 0.643 ± 0.11

C=C(CC)C(=O)c1ccc(OCC(=O)O)c(Cl)c1Cl [Ethacrynic acid]
normalised cell viability (treatment time: 3 days): 1.08 ± 0.038
normalised cell viability (treatment time: 6 days): 1.01 ± 0.048

C[C@@]1(O)CCOC(=O)C1 [Mevalonic-D, L acid lactone]
normalised cell viability (treatment time: 3 days): 1.12 ± 0.05
normalised cell viability (treatment time: 6 days): 1.05 ± 0.18

CC(C)Cn1cnc2c(N)nc3ccccc3c21 [Imiquimod]
normalised cell viability (treatment time: 3 days): 1.11 ± 0.044
normalised cell viability (treatment time: 6 days): 1.02 ± 0.064

CC(C)(C)NC[C@H](O)c1ccc(O)c(CO)c1 [Levalbuterol hydrochloride]
normalised cell viability (treatment time: 3 days): 1.03 ± 0.049
normalised cell viability (treatment time: 6 days): 0.99 ± 0.13

COC(=O)Nc1nc2cc(C(=O)c3ccccc3)ccc2[nH]1 [Mebendazole]
normalised cell viability (treatment time: 3 days): 0.164 ± 0.0056
normalised cell viability (treatment time: 6 days): 0.13 ± 0.0086

CC(C(=O)O)c1ccc(N2Cc3ccccc3C2=O)cc1 (centres undefined) [Indoprofen]
normalised cell viability (treatment time: 3 days): 1.012 ± 0.0016
normalised cell viability (treatment time: 6 days): 1.08 ± 0.013

C1CCC(C(CC2CCCCN2)C2CCCCC2)CC1 (centres undefined) [Perhexiline maleate]
normalised cell viability (treatment time: 3 days): 0.126 ± 0.011
normalised cell viability (treatment time: 6 days): 0.109 ± 0.0083

Cc1nccn1CC1CCc2c(c3ccccc3n2C)C1=O (centres undefined) [Ondansetron Hydrochloride]
normalised cell viability (treatment time: 3 days): 1.07 ± 0.04
normalised cell viability (treatment time: 6 days): 1.1 ± 0.082

OCC(O)CN1CCN(c2ccccc2)CC1 (racemic) [Dropropizine (R,S)]
normalised cell viability (treatment time: 3 days): 0.964 ± 0.051
normalised cell viability (treatment time: 6 days): 1.01 ± 0.057

CC(C)n1c(/C=C/C(O)CC(O)CC(=O)O)c(-c2ccc(F)cc2)c2ccccc21 (centres undefined) [Fluvastatin sodium salt]
normalised cell viability (treatment time: 3 days): 0.121 ± 0.0047
normalised cell viability (treatment time: 6 days): 0.156 ± 0.004

Cc1c(Nc2ncccc2C(=O)O)cccc1C(F)(F)F [Flunixin meglumine]
normalised cell viability (treatment time: 3 days): 1.1 ± 0.11
normalised cell viability (treatment time: 6 days): 1.03 ± 0.037

CCN(CC)C(=O)Nc1ccc(OCC(O)CNC(C)(C)C)c(C(C)=O)c1 (centres undefined) [Celiprolol HCl]
normalised cell viability (treatment time: 3 days): 1.13 ± 0.12
normalised cell viability (treatment time: 6 days): 0.988 ± 0.031

CN[C@H](CC(C)C)C(=O)N[C@H]1C(=O)N[C@@H](CC(N)=O)C(=O)N[C@H]2C(=O)N[C@H]3C(=O)N[C@H](C(=O)N[C@H](C(=O)O)c4cc(O)cc(O)c4-c4cc3ccc4O)[C@H](O)c3ccc(c(Cl)c3)Oc3cc2cc(c3O[C@@H]2O[C@H](CO)[C@@H](O)[C@H](O)[C@H]2O[C@H]2C[C@](C)(N)[C@H](O)[C@H](C)O2)Oc2ccc(cc2Cl)[C@H]1O [Vancomycin hydrochloride]
normalised cell viability (treatment time: 3 days): 0.159 ± 0.01
normalised cell viability (treatment time: 6 days): 0.141 ± 0.0064

N#Cc1ccc(C2CCCc3cncn32)cc1 (centres undefined) [Fadrozole hydrochloride]
normalised cell viability (treatment time: 3 days): 1.01 ± 0.087
normalised cell viability (treatment time: 6 days): 0.97 ± 0.079

Cc1ccccc1C(OCCN(C)C)c1ccccc1 (centres undefined) [Orphenadrine hydrochloride]
normalised cell viability (treatment time: 3 days): 1.05 ± 0.14
normalised cell viability (treatment time: 6 days): 0.964 ± 0.14

CC(C)NCC(O)c1ccc(O)c(O)c1 (single isomer, unassigned; (+)) [(+)-Isoproterenol (+)-bitartrate salt]
normalised cell viability (treatment time: 3 days): 1.028 ± 0.0063
normalised cell viability (treatment time: 6 days): 0.926 ± 0.063

COC(=O)Nc1nc2cc(C(=O)c3cccs3)ccc2[nH]1 [Nocodazole]
normalised cell viability (treatment time: 3 days): 0.147 ± 0.0062
normalised cell viability (treatment time: 6 days): 0.128 ± 0.004

COC(=O)Nc1nc2ccc(SC(C)C)cc2[nH]1 [Methiazole]
normalised cell viability (treatment time: 3 days): 0.214 ± 0.0082
normalised cell viability (treatment time: 6 days): 0.221 ± 0.025

CC1(C)S[C@@H]2[C@H](NC(=O)[C@H](N)c3ccccc3)C(=O)N2[C@H]1C(=O)OC1OC(=O)c2ccccc21 (some centres undefined) [Talampicillin hydrochloride]
normalised cell viability (treatment time: 3 days): 1.09 ± 0.082
normalised cell viability (treatment time: 6 days): 1.02 ± 0.085

CCN(CC)CCOC(=O)C(c1ccccc1)C1CCCCC1 (centres undefined) [Drofenine hydrochloride]
normalised cell viability (treatment time: 3 days): 1.02 ± 0.038
normalised cell viability (treatment time: 6 days): 1.02 ± 0.07

COc1c(O[C@@H]2O[C@H](CO)[C@@H](O)[C@H](O)[C@H]2O)cc2c(c1OC)-c1ccc(SC)c(=O)cc1[C@@H](NC(C)=O)CC2 [Thiocolchicoside]
normalised cell viability (treatment time: 3 days): 1.22 ± 0.36
normalised cell viability (treatment time: 6 days): 0.97 ± 0.017

Nc1c2ccccc2nc2ccccc12 [Aminacrine]
normalised cell viability (treatment time: 3 days): 0.127 ± 0.015
normalised cell viability (treatment time: 6 days): 0.164 ± 0.015

COc1cccc2c1C(=O)c1c(O)c3c(c(O)c1C2=O)C[C@@](O)(C(=O)CO)C[C@@H]3O[C@H]1C[C@H](N)[C@@H](O)[C@H](C)O1 [Epirubicin hydrochloride]
normalised cell viability (treatment time: 3 days): 0.123 ± 0.013
normalised cell viability (treatment time: 6 days): 0.163 ± 0.016

NCc1ccccc1CC(=O)N[C@@H]1C(=O)N2C(C(=O)O)=C(CSc3nnnn3CC(=O)O)CS[C@H]12 [Ceforanide]
normalised cell viability (treatment time: 3 days): 1.02 ± 0.073
normalised cell viability (treatment time: 6 days): 1.21 ± 0.22

COc1cc(NS(=O)(=O)c2ccc(N)cc2)ncn1 [Sulfamonomethoxine]
normalised cell viability (treatment time: 3 days): 1.02 ± 0.057
normalised cell viability (treatment time: 6 days): 1.05 ± 0.031

OC[C@H]1O[C@@H](Oc2ccc(O)cc2)[C@H](O)[C@@H](O)[C@@H]1O [Arbutin]
normalised cell viability (treatment time: 3 days): 1.05 ± 0.026
normalised cell viability (treatment time: 6 days): 1.03 ± 0.058

CNC(=C[N+](=O)[O-])NCCSCc1ccc(CN(C)C)o1 [Ranitidine hydrochloride]
normalised cell viability (treatment time: 3 days): 1.02 ± 0.13
normalised cell viability (treatment time: 6 days): 1.08 ± 0.045

NS(=O)(=O)Cc1noc2ccccc12 [Zonisamide]
normalised cell viability (treatment time: 3 days): 1.01 ± 0.036
normalised cell viability (treatment time: 6 days): 1.03 ± 0.065
